# High-throughput results deposited in PubChem BioAssay by several laboratories.
# This is a sample that favours compounds with a hit; in the whole collection about 2.9% have one here.
# Peg3 prom inh-1 – reduces Peg3 promoter-driven luciferase expression in HeLa | HeLa PEG-Prom luciferase reporter, luminescence, overnight | AID 588405 | actives 1.7% (n = 360,000) | inhibition, % at 20 µM;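 active means inhibition of at least 50% at 20 µM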
# KKLEB tox – reduces viability of KKLEB cystic fibrosis airway cells; KKLEB CF airway cells viability, ATPlite luminescence, overnight; stronger effect = lower value; cells stimulated with P. aeruginosa culture filtrate; activity change (cytotoxicity), % at 5 µM; actives 0.36% (n = 360,000); AID 602141;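 active means corrected activity change at or below -50% at 5 µM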
# CF NFkB inh – cystic fibrosis NF-kB activation inhibition. KKLEB NF-kB-GFP reporter, PAF-induced, GFP fluorescence overnight. inhibition, % at 5 µM. actives 0.86% (n = 360,000). AID 588850;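 active means at least 50% inhibition at 5 µM, scaled per plate between neutral and stimulator controls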;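 further: PAF is a Pseudomonas aeruginosa culture filtrate used as stimulus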
# HIF-2a block – inhibitors of HIF-2a; inhibition, % at 18.8 µM; 786-0 RCC cells HIF-2a reporter, luciferase luminescence, overnight; actives 0.72% (n = 360,000);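 active means inhibition of the luminescence signal of 40% or more relative to plate controls, in a single-dose primary screen at 18.75 µM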
# LMP1 NFkB inh – Epstein-Barr LMP1 NF-kappaB reporter inhibition. inhibition, % at 12.5 µM. actives 0.69% (n = 350,000). LMP1-induced NF-kappaB luciferase reporter cells, luminescence; in the data active means inhibition above about 41%
# Shn3 3UTR inh – inhibitors of Schnurri-3 3'UTR reporter in osteoblasts; Clone20 osteoblast Shn3 3'UTR firefly luciferase, 24 h; inhibition, % at 12.5 µM; actives 0.52% (n = 360,000); AID 588674;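 active means mean inhibition of at least 75% with every replicate also reaching 75%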
# Peg3 prom inh-2 – Peg3 promoter inhibition confirmation; shares compounds with Peg3 prom inh-1; HeLa PEG-Prom luciferase reporter, luminescence, overnight; inhibition, % at 20 µM; actives 84% (n = 1,300); AID 602417;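 active means at 20 µM dose, 40% or more inhibition averaged across four replicates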
# Hits are given with their value; 0 = inactive; - = not tested or not shown.
SMILES,Peg3 prom inh-1,KKLEB tox,CF NFkB inh,HIF-2a block,LMP1 NFkB inh,Shn3 3UTR inh,Peg3 prom inh-2
CCCn1c(SCC(=O)NC(=O)NC(C)(C)C)n[nH]c1=O,0,0,0,0,0,0,-
O=C(C1CC(=O)N(c2ccc3c(c2)OCCO3)C1)N1CCN(S(=O)(=O)c2cccc(F)c2)CC1 (stereo unspecified),0,0,0,0,0,0,-
N=c1c2c(-c3ccccc3)c(-c3ccccc3)n(Cc3ccccc3)c2ncn1CCO,98.5,0,0,0,0,0,95.8
COc1ccc(C(=O)NNC(=O)c2ccccn2)cc1,104.6,0,0,82.6,0,0,95.3
COc1ccc(-c2cnc(N)nc2-c2ccc(OCc3ccccc3)cc2O)cc1,0,0,0,0,0,0,-
O=C1c2cccc3cccc(c23)C(=O)N1CCCN(C(=O)c1cccs1)c1cccc(F)c1,52.2,0,0,0,0,0,0
CC(CN1CCN(CC(C)C(=O)c2ccccc2)CC1)C(=O)c1ccccc1 (stereo unspecified),0,0,0,0,0,0,-
CCN(CC)c1ccc(NC(=O)Cn2c(C(C)NC(=O)c3ccccc3)nc3ccccc32)cc1 (stereo unspecified),78.5,0,0,0,0,0,0
CN(Cc1ccccc1Cl)C(=O)CCNC(=O)c1ccco1,0,0,0,0,0,0,-
Oc1c(C(c2cccs2)N2CCN(c3ccccc3)CC2)sc2ncnn12 (stereo unspecified),0,0,0,0,0,0,-
C=C(C)CN1CCN(c2c(CCC#N)c(C)c(C#N)c3nc4ccccc4n23)CC1,82.5,0,0,0,0,0,40.9
COc1cc(OC)cc(C(=O)Nc2cccc3cccnc23)c1,0,0,0,0,0,0,-
CS(=O)(=O)N(CC(=O)Nc1cccc([N+](=O)[O-])c1)c1cccc(F)c1,0,0,0,0,0,0,-
O=C(Nc1nc(-c2ccc3ccccc3c2)cs1)c1ccc(N2C(=O)CCC2=O)cc1,55.8,0,0,0,0,0,0
C[C@@H]1[C@H]2[C@@H]3CC[C@@H](C3)[C@H]2CN[C@H]1c1cn(Cc2ccccc2)c2ccccc12,70.5,0,0,0,0,0,53.9
CC1CCN(c2nc3ccc(C(=O)O)cc3s2)CC1,106.1,0,0,89.2,62.9,0,87.3
CCc1ccccc1N(C)S(=O)(=O)c1cc(-c2cc(C)no2)ccc1OC,0,0,0,0,0,0,-
CCCn1nc(C(=O)Nc2nc(-c3ccccn3)cs2)c2ccccc2c1=O,70.3,0,0,0,0,0,62.1
FC(F)(F)c1ccc(Cl)c(NC2=NCCCCC2)c1,0,0,0,0,0,0,-
N/C(=N\OC(=O)c1ccccc1Cl)c1ccccn1,59.2,0,0,0,65.2,0,0
Cc1nonc1C(=O)N1CCCC(Nc2ccc(C(C)C)cc2)C1 (stereo unspecified),0,0,0,0,0,0,-
Cc1ccc(-c2cnc(-c3ccncc3)o2)cc1,0,0,0,0,0,0,-
COc1ccc(C(=O)O/N=C(\N)c2ccccn2)cc1,98.8,0,0,0,81.1,0,91.9
O=C(N/N=C/c1ccccc1)c1ccc(OCc2ccccc2)cc1,0,0,0,0,0,0,-
N/C(=N\OC(=O)c1ccc(Cl)cc1)c1ccccn1,78.3,0,0,0,0,0,0
SMILES,Peg3 prom inh-1,KKLEB tox,CF NFkB inh,HIF-2a block,LMP1 NFkB inh,Shn3 3UTR inh,Peg3 prom inh-2
Cc1c(C(=O)NCC2COc3ccccc3O2)oc2ccc(S(=O)(=O)N3CC(C)CC(C)C3)cc12 (stereo unspecified),0,0,0,0,0,0,-
CC(=O)Nc1sc(C)c(C)c1C(=O)OCC(=O)Nc1cccc(C)c1,89.5,0,0,0,0,0,0
Cc1csc2nc(COC(=O)c3ccc(Cl)c([N+](=O)[O-])c3)cc(=O)n12,59.2,0,0,0,0,0,0
CSc1ncnc2[nH]ccc12,0,0,0,0,0,0,-
Nc1ccc(-c2nc3ccc(C(=O)O)cc3s2)cc1,100.9,0,0,87.6,78.1,0,93.8
O=C(/C=C\Nc1ccc2c(c1)OCO2)c1ccccn1,84.6,-54.5,0,71.4,71.7,0,71.2
Cc1cc(C)c2nc(NNC(=O)c3ccc(S(=O)(=O)N4CC(C)CC(C)C4)cc3)sc2c1 (stereo unspecified),94.1,0,0,0,0,89.7,98.8
CN(C)CCCNC(=O)C[C@H]1C[C@H](C(=O)N2CCCCC2)[C@@]2(C)c3[nH]c4ccc(Cl)cc4c3CCN2C1=O,0,0,0,0,0,0,-
COc1ccc2c(c1OC)C(=O)OC2Nc1nc(-c2ccc([N+](=O)[O-])cc2)cs1 (stereo unspecified),0,0,0,0,0,0,-
Cc1ccc2[nH]cc(CCNS(=O)(=O)c3ccc(F)cc3)c2c1,0,0,0,0,0,0,-
COc1cc(OC)c2cc(C(=O)N/N=C/c3ccccc3O)[nH]c2c1,72.0,0,0,0,0,88.9,59.2
COC(CNC(=O)c1ccc2c3c(onc13)-c1ccccc1C2=O)OC,101.8,0,0,0,0,-,99.3
CC(=O)Nc1sc(C)c(C)c1C(=O)OCC(=O)Nc1ccccc1,0,0,0,0,0,0,-
CCC(=O)c1ccc(OCC(O)CN2CCN(S(=O)(=O)c3ccc(NC(C)=O)cc3)CC2)cc1 (stereo unspecified),0,0,0,0,0,0,-
Cc1ccc(Sc2c(O)c3ccccc3n(C)c2=O)cc1,0,0,0,0,0,0,-
Cc1ccc(-c2nn(CCC(=O)O)cc2/C=C\C(=O)c2ccc(Br)cc2)cc1,0,0,0,0,0,0,-
O=C(CCc1ccccc1)NC(NC(=S)Nc1ccc(Br)cc1)C(Cl)(Cl)Cl (stereo unspecified),53.1,0,0,0,0,0,0
Cc1ccc(C)c(CN2CCC(CNC(=O)Nc3ccc(F)c(Cl)c3)CC2)c1,67.6,0,0,0,0,0,98.3
Cc1cc(C)c(CN2CCN(CCCn3cnc(C(=O)Nc4ccc(C)c(C)c4)n3)CC2)c(C)c1,97.9,0,0,0,0,0,96.6
COc1ccc(OC)c(-c2csc(NC(=O)Cn3[nH]c(=O)c4ccccc4c3=O)n2)c1,54.8,0,0,0,0,0,0
O=C(Nc1ccccc1C(=O)Nc1nnc(C(F)(F)F)s1)c1ccccc1,59.1,-53.3,0,0,0,0,86.9
CCCNC(=O)C(Cc1cccc(OC)c1)NC(=O)c1ccc(C(C)(C)C)cc1 (stereo unspecified),0,0,0,0,0,0,-
Cc1cc(N)n(Cc2cccs2)n1,0,0,0,0,0,0,-
Cc1cc(NC(=O)c2cncc(Br)c2)ccc1NC(=O)c1cc2ccccc2o1,85.2,0,0,0,0,0,0
COC(=O)C1=C(C)N(Cc2ccccc2)C(=NCc2cccc(Cl)c2)N[C@H]1c1ccccc1,101.2,0,0,0,0,0,98.0
O=C1NC[C@@H](c2ccccc2)OC(=O)[C@H](Cc2ccc(F)cc2)C/C=C\C[C@H]1CC(=O)N(CCO)Cc1ccccc1,0,0,0,0,0,0,-
COc1ccccc1NC(=O)CSc1nc(=O)n2cc(C)ccc2n1,0,0,0,0,0,0,-
